High-throughput results deposited in PubChem BioAssay by National Center for Advancing Translational Sciences (NCATS).
The list is not random: actives were taken first. Their share in the collection is about 12%.
PLK1 PBD inh = qHTS for Inhibitors of PLK1-PDB (polo-like kinase 1 - polo-box domain): Primary Screen | 2.8% of 360,000 active | Plk1 PBD binding of FITC phosphopeptide, fluorescence polarization | AID 720504, 2013 | Potency, µM, for the others: max response, negative = inhibition, actives largely listed as inhibitors | Serine/threonine-protein kinase PLK1 (Homo sapiens), P53350; further: series mostly up to about 57 µM; nearly all actives have a fitted effect of over 65% in size
ALDH1A1 block = qHTS Assay for Inhibitors of Aldehyde Dehydrogenase 1 (ALDH1A1). Aldehyde dehydrogenase 1A1 (Homo sapiens), P00352. Purified ALDH1A1, NADH fluorescence, propionaldehyde substrate. Potency, µM (top dose mostly 75.3 µM), without a hit: at the highest dose activity, negative = inhibition, usual class: inhibitors. 7.3% of 220,000 active. AID 1030, 2008; active means well fitted inhibition curve with a large enough effect, not every such curve was filed as active; inconclusive means small, poorly fitted or top-dose-only effect, or another doubt; inactive means no such curve, though single readings can be large or run the other way;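 further: plate controls were no enzyme wells and a reference inhibitor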
Gal4-VP16 FLuc = VP16 counterscreen qHTS for inhibitors of ROR gamma transcriptional activity; 3.5% of 310,000 active; Drosophila S2 Gal4-VP16 UAS-luciferase, luminescence, 20 h; AID 2546, 2010; Potency, µM (doses to about 53.6 µM), without a hit: top-dose activity, negative = inhibition, usual class: inhibitors;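 further: Gal4-VP16 expression switched on by copper sulfate through the metallothionein promoter; nearly all actives have a fitted effect of over 50% in size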
Sfp inh = qHTS Assay for Inhibitors of Bacillus subtilis Sfp phosphopantetheinyl transferase (PPTase); 4'-phosphopantetheinyl transferase ffp (Bacillus subtilis), Q9F4F7; Biochemical Sfp PPTase activity, qHTS; Potency, µM, without a hit: largest response in the series, negative = inhibition, actives largely listed as inhibitors; 3.5% of 310,000 active; AID 1490, 2009;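 further: the enzyme is Sfp with the accession as filed and its product quenches rhodamine fluorescence; 0% = enzyme reaction without inhibitor and -100% = no enzyme wells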
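Buffer: 50 mM Hepes-Na pH 7.6, 10 mM MgCl2, 0.01% Nonidet P-40, 0.01% BSA. Enzyme 15 nM, pre-exposed to compound 15 min; substrates then added and fluorescence change tracked over 30 min.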
RORgamma inh = qHTS for inhibitors of ROR gamma transcriptional activity; Nuclear receptor ROR-gamma (Mus musculus), P51450; Drosophila S2 Gal4-RORgamma UAS-luciferase reporter, 20 h; Potency, µM (top dose mostly 53.6 µM), for the others: at the highest dose activity change, negative = inhibition, hits mostly inhibitors; 5.4% of 310,000 active; AID 2551, 2010; further: nearly all actives have a fitted effect of over 60% in size
Target sequence (P51450 whole entry, looked up, the tested form may be a part): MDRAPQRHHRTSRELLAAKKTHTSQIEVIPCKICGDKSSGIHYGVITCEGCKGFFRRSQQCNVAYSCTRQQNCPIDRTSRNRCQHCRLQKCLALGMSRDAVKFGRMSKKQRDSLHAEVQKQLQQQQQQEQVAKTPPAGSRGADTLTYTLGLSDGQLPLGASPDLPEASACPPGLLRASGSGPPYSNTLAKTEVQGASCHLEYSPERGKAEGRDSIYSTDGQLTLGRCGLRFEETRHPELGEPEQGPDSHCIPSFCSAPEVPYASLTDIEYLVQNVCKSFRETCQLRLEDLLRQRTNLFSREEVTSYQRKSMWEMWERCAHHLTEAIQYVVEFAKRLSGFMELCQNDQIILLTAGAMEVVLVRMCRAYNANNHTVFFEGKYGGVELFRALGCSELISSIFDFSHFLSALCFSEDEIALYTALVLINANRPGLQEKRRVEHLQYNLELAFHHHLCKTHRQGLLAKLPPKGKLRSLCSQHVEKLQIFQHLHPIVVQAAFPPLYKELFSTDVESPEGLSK
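In this cell-based reporter format, copper sulfate (700 uM final) drives Gal4–ROR gamma fusion expression from a metallothionein promoter in Drosophila Schneider cells; compounds preincubated 1 hr, reporter read after 20 hr at ambient temperature.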
An asterisk follows results filed as active; ? = inconclusive; . = no result shown; [ ] = another dose, or the depositor's remark. Unless noted, the call rests on the fitted dose curve; in most records, active means well fitted curve in the direction sought with a large enough effect; inconclusive means small, poorly fitted or top-dose-only effect, or another doubt; inactive means no such curve, though single readings can be large; an effect the other way counts as inactive or inconclusive. Unless noted, on the % scale 0 is the no-effect control and ±100 the full control effect; potency means the concentration at half of the fitted maximal effect.

SMILES | PLK1 PBD inh | ALDH1A1 block | Gal4-VP16 FLuc | Sfp inh | RORgamma inh
COc1cc(OC)cc(C(=O)Nc2cccc(NC(=O)c3cc(OC)cc(OC)c3)n2)c1 | -3% | . | . | . | .
COC(=O)[C@@H](N)Cc1ccc(O)cc1 | . | 6% | -3% | -7% | -2%
C[N+](C)(C)c1nc(N)nc2c1ncn2[C@H]1O[C@@H](CO)[C@@H](O)[C@H]1O | . | 1%[13.5 µM] | . | . | .
COc1ncc2ncc(=O)n(C3CC3)c2n1 | . | ? | 8% | 25% | -12%
Cc1ccc(S(=O)(=O)C2(C(=O)N3CCCCCC3)CC2)cc1 | -9% | 7.1µM* | -16% | 4% | -9%
COc1ccc(CN(C(=O)c2cccs2)C(C(=O)NC2CCCCC2)c2ccc3ncccc3c2)cc1 (stereo not drawn) | -10% | ? | 3% | -9% | 35µM*
CCCCn1c(NCc2ccncc2)nc2ccccc21 | 3% | 18% | -4% | 19% | 7%
Cc1ccccc1CN1CCN(C(C)C(=O)NNC(=O)c2ccc(F)cc2)CC1 (stereo not drawn) | -2% | . | . | . | .
COc1cccc(CN2CCN(C(=O)c3cccc(OC)c3)CC2)c1 | -1% | . | -6% | 79µM* | 13%
COc1ccc(N2C(=O)[C@@H]3[C@H](C2=O)[C@H](C(=O)c2ccc(OC(C)=O)cc2)N2N=CC=C[C@@H]32)cc1 | . | ? | 16% | -23% | ?
COc1cccc(CN2CCN(C(=O)c3ccc(-c4ccccc4)cc3)CC2)c1 | 0% | ? | 4% | -16% | 0%
Cc1ccccc1C(=O)N/N=C/c1cccc2ccccc12 | 3% | . | -10% | 7% | -44%
C=CCNC(=O)N1CCc2nc(COc3ccccc3)c3c(c2C1)CO[C@@H](C)C3 | . | 16%[13.5 µM] | . | 3% | .
COc1ccc(/C=N/N2C(=O)CSC2=S)cc1Br | 5% | . | . | . | .
O=C(NCCc1cccs1)c1ccc(Cl)c(Cl)c1 | 4% | -1% | 8% | -1% | 29%
Cc1n[nH]c(C)c1S(=O)(=O)N(C)Cc1ccco1 | -7% | . | . | . | .
Cc1ccc(/C=N/NC(=O)c2ccoc2C)s1 | -9% | 10% | ? | 2% | ?
CCCn1c(N)c(C(=O)CN(C)CC(=O)Nc2ccccc2C(F)(F)F)c(=O)[nH]c1=O | -7% | . | . | . | .
C[C@@H]1O[C@H](O[C@@H]2[C@H](C)O[C@H](O[C@@H]3[C@H](C)O[C@H](O[C@H]4CC[C@]5(C)[C@@H](CC[C@@H]6[C@H]5C[C@@H](O)[C@]5(C)[C@@H](C7=CC(=O)OC7)CC[C@]65O)C4)C[C@@H]3O)C[C@@H]2O)C[C@H](O)[C@@H]1O | . | 13%[20.9 µM] | 7%[17 µM] | -7% | 4µM*
O=C(NCc1ccccc1)c1cc(C2CCCCN2S(=O)(=O)c2ccccc2)on1 (stereo not drawn) | -1% | . | . | . | .
CCc1nc2ccc(C(=O)NCCCN3CCCC3=O)cn2c1N(CC)Cc1cccc(Br)c1 | 4% | . | . | . | .
CCOC(=O)c1ccc(CNCc2ccc(Br)cc2)cc1 | -9% | -1% | -7% | 3% | 11%
O=c1[nH]c(C2CCCN(S(=O)(=O)c3ccccc3)C2)nc2c1nnn2Cc1ccccc1 (stereo not drawn) | -15% | 10µM* | -11% | -12% | -29%
Cc1ccc(C(=O)Nc2ccc(C(=O)N3CCCCC3)cc2)cc1 | -25% | ? | -6% | 4% | 15%
COc1ccc(C2=NN(C(=O)CCC(=O)O)C(c3ccccc3F)C2)cc1 (stereo not drawn) | 7% | . | -1% | 26% | 14%
SMILES | PLK1 PBD inh | ALDH1A1 block | Gal4-VP16 FLuc | Sfp inh | RORgamma inh
Nc1ccc(C(=O)N2CCCC2)cc1CS(=O)(=O)c1ccc(Cl)cc1 | 0% | -3% | 5% | 18% | 0%
Nc1ccccc1C(=O)NNc1ncc(C(F)(F)F)cc1Cl | -3% | -9% | 1µM* | 5% | 0.79µM*
CC(C)(C)c1nnc2sc(SCC(=O)N3CCc4ccccc43)nn2c1=O | 27µM* | -2% | -14% | -3% | 27%
Nc1sc(Cc2ccccc2)cc1C(=O)c1c(-c2ccccc2)[nH]c2ccccc12 | 19µM* | . | . | . | .
CCOC(=O)c1c(-c2cccc([N+](=O)[O-])c2)csc1NC(=O)C1CCCCC1 | -6% | ? | 10µM* | 5% | ?
Cc1ccc(N2C(=O)CC(N3CCN(c4ccc(F)cc4)CC3)C2=O)c(C)c1 (stereo not drawn) | 5% | . | -3% | 18% | -4%
COc1ccc(CNC(=S)Nc2cccc(C)c2C)cc1 | -5% | ? | 7.9µM* | 14% | 2.5µM*
O=C(NCc1ccccc1OC(F)(F)F)C1CCC(=O)N(Cc2ccccn2)C1 (stereo not drawn) | 12µM* | . | 3% | 23% | 0%
O=C(c1cc(C(F)(F)F)cc(C(F)(F)F)c1)N1CCC2(CC1)CCN(c1ccccn1)CC2 | . | -8% | -16% | 24% | -2%
CCn1c(SCC(=O)N/N=C/C=C/c2ccco2)nnc1-c1ccc(OC)cc1 | -10% | -2% | -5% | ? | 24%
Oc1oc(-c2cccc3ccccc23)nc1/C=N/c1nccs1 | 3% | 9% | 13µM* | 11% | 8.9µM*
O=C(Oc1ccc2c(=O)c(Cl)coc2c1)c1cccnc1 | ? | 20µM* | -7% | -13% | -14%
O=C1c2ccccc2NC2(CCCCC2)N1c1ccc(O)cc1 | -1% | ? | 0% | 17% | ?
CCc1ccc(Nc2nnc(SCC(=O)Nc3ccc(C(=O)O)cc3)s2)cc1 | -8% | . | 7.1µM* | -5% | 5µM*
CCOc1ccc2nc(SC3CC(=O)N(c4ccccc4)C3=O)sc2c1 (stereo not drawn) | -8% | 14µM* | 13µM* | 12% | 10µM*
Cc1noc(C)c1C(=O)N1CCC1(C)C(=O)NS(=O)(=O)c1ccc(F)cc1F (stereo not drawn) | -2% | . | . | . | .
CCN(CC)S(=O)(=O)c1ccc(N2CCCC2)c(NC(=O)c2ccc(N3CCCC3=O)cc2)c1 | -10% | . | . | . | .
CC(=O)c1c(C)[nH]c(C(=O)OCCOc2ccccc2)c1C | -7% | 1% | 8.9µM* | 7% | 11µM*
CC(C)(C)c1ccc(C(=O)NC(=S)N2CCOCC2)cc1 | -7% | . | 1µM* | -16% | 1.1µM*
O=C(Cn1cc(S(=O)(=O)Cc2cccc(F)c2)c2ccccc21)N1CCOCC1 | -13% | . | -13% | 56µM* | -33%
CC(C)c1c(O)ccc2c1CCC1[C@@](C)(C=O)CCC[C@@]21C (stereo partly drawn) | . | -1% | ? | 3% | 19%
COc1ccc(OC)c2c1C(=O)C(Cl)=C(Cl)C2=O | 2.1µM* | . | 5µM* | 0.5µM* | 5µM*
O=C(Nc1cc(-c2ccccc2)sc1C(=O)O)c1cccc(F)c1 | 30µM* | . | -3% | 0% | ?
COc1cccc(/C=N/NC(=O)c2cc3cc([N+](=O)[O-])ccc3s2)c1O | ? | 19% | 2.5µM* | ? | 1.4µM*
Nc1c(C(=O)N2CCCCC2)sc(=S)n1-c1ccccc1 | 3µM* | 1.4µM* | ? | -84% | 3%
